Screening data from PubChem.
HT1080 IDH1KD tx – kills HT-1080 cells with IDH1 knockdown. HT-1080 IDH1 knockdown viability, ATP luminescence, 48 h. Potency, µM (doses to about 46.1 µM), hits mostly cytotoxic. 2% of 360,000 active. AID 686971
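% activity derives from luminescence (CellTiter-Glo), normalised to DMSO and no-cell wells. HT-1080-IDH1KD cells, 750/well, had 48 h compound exposure at 37 °C.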
KB-V1 cytotox – KB-V1 MDR subline cytotoxicity; KB-V1 MDR cells viability, CellTiter-Glo, 72 h; Potency, µM (doses to about 46.1 µM), actives largely listed as cytotoxic; 3.4% of 400,000 active; AID 1347076; also: nearly all actives have a fitted effect of over 60% in size
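Luminescent ATP read-out (CellTiter-Glo, 10 min) measures survival of drug-selected KB-V1 MDR cells after 72 h, 37 degrees C compound exposure. Medium: phenol-red-free DMEM, 10% FBS. Values from fitted concentration-response curves.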
HT1080NT lethal – kills 2HG-producing HT-1080-NT fibrosarcoma cells | 1.6% of 360,000 active | AID 686970 | HT-1080-NT fibrosarcoma viability, CellTiter-Glo ATP luminescence, 48 h | Potency, µM (doses to about 46.1 µM), usual class: cytotoxic;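 also: NT is the 2HG producing partner of a matched IDH1 knockdown line; nearly all actives have a fitted effect of over 55% in size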
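750 cells/well, RPMI + 5% FBS; 2 h settle, compound pin-transfer, 48 h at 37 degrees C. CellTiter-Glo 10 min RT, luminescence. Normalized to DMSO and media-only wells.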
SW480 rerep – DNA re-replication induction in SW480 cells; 1.8% of 340,000 active; SW480 DNA re-replication, Hoechst DNA content imaging, 48 h; Potency, µM (doses to about 46.1 µM), most hits filed as activators; also: nearly all actives have a fitted effect of over 55% in size
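Compounds, transferred as 23 nL by pin tool, were incubated with cells for 48 hr; DNA content per nucleus was then quantified by Hoechst staining and fluorescence plate imaging.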
MCF10A rereplic – induces DNA re-replication in MCF 10a normal breast cells | MCF 10A DNA re-replication, Hoechst nuclear intensity, 48 h | Potency, µM (top dose mostly 46.1 µM), usual class: activators | 2.9% of 350,000 active; also: nearly all actives have a fitted effect of over 50% in size
KB-3-1 cytotox – kills parental KB-3-1 adenocarcinoma cells | AID 1347075 | Potency, µM (top dose mostly 46.1 µM), usual class: cytotoxic | KB-3-1 viability, CellTiter-Glo ATP luminescence, 72 h | 1.4% of 400,000 active; also: nearly all actives have a fitted effect of over 60% in size
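Parental KB-3-1 adenocarcinoma cells in phenol-red-free DMEM with 10% FBS were pin-treated with compounds at several concentrations, incubated 72 h at 37 °C, and viability read by CellTiter-Glo luminescence; concentration-effect curves were fitted after normalization.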
Large screens that a line does not name were inactive; ! = not active in a repeat. Compounds with a hit are over-represented: about 7.9% of the library has one in this group of screens. Calls follow the shape of the dose curve; as a rule, active = well fitted curve in the direction sought with a large enough effect; inconclusive = small, poorly fitted or top-dose-only effect, or another doubt; inactive = no such curve, though single readings can be large; an effect the other way counts as inactive or inconclusive.

CCC1C(c2cc(OC)c(OC)c(OC)c2)c2cc3c(cc2OC1N1CCCC1)OCO3 (centres undefined)	HT1080 IDH1KD tx inconclusive, KB-V1 cytotox 5.2µM, HT1080NT lethal inconclusive, SW480 rerep 8.2µM, MCF10A rereplic 4.1µM, KB-3-1 cytotox 4.1µM
O=c1ccc2cc(O[C@@H]3O[C@@H](CO)[C@H](O)[C@@H](O)[C@@H]3O)c(O)cc2o1	SW480 rerep inconclusive, MCF10A rereplic 18µM
CN1[C@@H]2CC[C@H]1CC(OC1c3ccccc3CCc3ccccc31)C2 (some centres undefined)	HT1080 IDH1KD tx 26µM, KB-V1 cytotox inconclusive, HT1080NT lethal 16µM, SW480 rerep 3.2µM!
COc1ccc(/C=N/N=C(/N)N[N+](=O)[O-])c(OC)c1	KB-V1 cytotox 1µM, MCF10A rereplic inconclusive, KB-3-1 cytotox 1.5µM
O=C(c1ccc(C(F)(F)F)cc1)C1CCCN(C2CCSCC2)C1 (centres undefined)	KB-V1 cytotox inconclusive, SW480 rerep 5.2µM
O=c1[nH]c(=S)n(C2CC2)c(O)c1/C=N/Nc1cccc2ccccc12	none
F/C(COc1ccc2c(c1)[nH]c1ccccc12)=C1/CN2CCC1CC2	none (no result: HT1080 IDH1KD tx, KB-V1 cytotox, HT1080NT lethal, KB-3-1 cytotox)
Cc1cc(Cl)ccc1C(=O)C1CCCN(C2CCSCC2)C1 (centres undefined)	none
C/C=C/C(=O)OCC(=O)Nc1ccc(OC)c(Cl)c1	MCF10A rereplic inconclusive
CC(=O)O[C@@H]1/C=C/[C@](C)(O)C[C@@H](C)C/C=C/[C@H]2[C@@H]3O[C@]3(C)[C@@H](C)[C@H]3[C@H](Cc4ccccc4)NC(=O)[C@@]312	HT1080 IDH1KD tx inconclusive, SW480 rerep 2.6µM, MCF10A rereplic 1.5µM
O=C(CN1CC=C(c2ccccc2)CC1)NC(=O)NC1CCCCC1	MCF10A rereplic 21µM
O=c1c(C=NCc2cccs2)c(O)n(C2CCCCC2)c(=O)n1C1CCCCC1	none
COc1ccc(CCNC2CCCCC2)cc1	none
CCC(CO)Nc1ccc([N+](=O)[O-])c2cccnc12 (centres undefined)	KB-V1 cytotox 18µM, KB-3-1 cytotox inconclusive
COc1ccc(C[C@H]2NC[C@H](O)[C@H]2OC(C)=O)cc1	HT1080 IDH1KD tx 0.16µM, KB-V1 cytotox 0.41µM, HT1080NT lethal 0.046µM, MCF10A rereplic inconclusive, KB-3-1 cytotox 0.33µM
CC(=O)OO	none (no result: HT1080 IDH1KD tx, KB-V1 cytotox, HT1080NT lethal, KB-3-1 cytotox)
C[C@](O)(CS(=O)(=O)c1ccc(F)cc1)C(=O)Nc1ccc(C#N)c(C(F)(F)F)c1	none (no result: HT1080 IDH1KD tx, KB-V1 cytotox, HT1080NT lethal, KB-3-1 cytotox)
CC/C=C/CC(=O)N[C@@H](c1ccccc1)[C@@H](O)C(=O)O[C@H]1C[C@@]2(O)[C@@H](OC(=O)c3ccccc3)C3[C@](C)(C(=O)[C@H](OC(C)=O)C(=C1C)C2(C)C)[C@@H](O)C[C@H]1OC[C@@]31OC(C)=O (some centres undefined)	HT1080 IDH1KD tx 0.0052µM, KB-V1 cytotox inconclusive, HT1080NT lethal 0.041µM, SW480 rerep inconclusive, MCF10A rereplic inconclusive, KB-3-1 cytotox 0.58µM
CC(C)c1ccc(OCC(=O)N2CCN(CCc3ccncc3)CC2)cc1	none (no result: HT1080 IDH1KD tx, HT1080NT lethal, SW480 rerep, MCF10A rereplic)
C=CCn1c(O)c(C=NCCN2CCNCC2)c(=O)[nH]c1=O	none
O=C(/C=C/c1ccccc1)C1C(=O)c2ccccc2C1=O	KB-V1 cytotox 3.7µM, MCF10A rereplic inconclusive, KB-3-1 cytotox inconclusive
C#CC(C)(O)CC (centres undefined)	none (no result: HT1080 IDH1KD tx, KB-V1 cytotox, HT1080NT lethal, KB-3-1 cytotox)
COCCCn1c(N)c(C(=O)Nc2sc3c(c2C(=O)OC)CCCC3)c2nc3ccccc3nc21	none
COc1ccc(OCC(=O)N2CCN(Cc3cc(=O)n4nc(-c5ccc(OC)cc5)sc4n3)CC2)cc1	none (no result: HT1080 IDH1KD tx, HT1080NT lethal, SW480 rerep, MCF10A rereplic)
CCC(C)NC(=O)c1c(N)n(CC2CCCO2)c2nc3ccccc3nc12 (centres undefined)	KB-V1 cytotox inconclusive, SW480 rerep 18µM, MCF10A rereplic inconclusive
NC(=O)CSc1nnc([C@@H](N)Cc2c[nH]c3ccccc23)o1	none
COc1cc(CN2CCCC(CCC(=O)NCc3ccc(C)o3)C2)cc2c1OCO2 (centres undefined)	SW480 rerep inconclusive, MCF10A rereplic inconclusive
